Screening results (PubChem BioAssay)
CCHF vOTU inh: blocks the CCHF virus ovarian tumor domain protease | inhibition, % at 11.5 µM | AID 651958 | 370,000 compounds, 0.55% hits | CCHFV vOTU protease, Pep-AMC fluorescence
GDH-TPI counter: inhibits GDH-TPI coupling enzymes, artifact for Mtb FBA screen; inhibition, % at 4.8 µM; 360,000 compounds, 1.2% hits; GDH-TPI coupled enzyme counterscreen, NADH absorbance
Mtb FBA inh: inhibitors of M. tuberculosis fructose-bisphosphate aldolase. P9WQA3. purified M. tuberculosis FBA, fluorescence read-out. inhibition, % at 1 µM. 360,000 compounds, 2.3% hits; in the data active means inhibition above about 27%
RecA intein inh: blocks M. tuberculosis RecA intein splicing; P9WHJ3; cell-free RecA intein splicing, fluorescence; inhibition, % (concentration not given with the values); 290,000 compounds, 0.75% hits; AID 2221; in the data active means inhibition above about 30%
Target sequence (P9WHJ3 whole entry, looked up): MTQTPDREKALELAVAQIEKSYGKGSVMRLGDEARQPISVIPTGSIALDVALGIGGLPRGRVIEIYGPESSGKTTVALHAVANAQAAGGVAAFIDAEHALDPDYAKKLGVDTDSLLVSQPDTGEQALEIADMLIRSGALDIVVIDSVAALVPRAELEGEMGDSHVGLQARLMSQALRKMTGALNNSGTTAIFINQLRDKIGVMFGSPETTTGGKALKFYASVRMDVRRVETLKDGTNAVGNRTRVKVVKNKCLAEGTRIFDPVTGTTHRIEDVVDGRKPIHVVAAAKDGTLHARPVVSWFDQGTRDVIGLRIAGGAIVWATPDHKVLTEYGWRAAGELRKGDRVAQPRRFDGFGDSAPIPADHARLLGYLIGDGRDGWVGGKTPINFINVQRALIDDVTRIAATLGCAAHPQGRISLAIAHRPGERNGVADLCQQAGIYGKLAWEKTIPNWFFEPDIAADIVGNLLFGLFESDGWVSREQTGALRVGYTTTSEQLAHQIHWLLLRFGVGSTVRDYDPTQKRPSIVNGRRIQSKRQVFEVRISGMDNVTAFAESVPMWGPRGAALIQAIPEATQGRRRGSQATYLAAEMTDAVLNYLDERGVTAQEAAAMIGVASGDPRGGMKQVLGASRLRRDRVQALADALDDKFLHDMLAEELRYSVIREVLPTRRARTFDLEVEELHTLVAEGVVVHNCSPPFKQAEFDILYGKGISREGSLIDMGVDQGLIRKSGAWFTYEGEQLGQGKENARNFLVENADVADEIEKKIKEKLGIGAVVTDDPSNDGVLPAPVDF
A number is an active result. Rows were chosen to be rich in hits. Some 4.2% of all compounds tested hit in one or more screens of this group. Unless noted, no stated cut-off is given here; in the data, active means inhibition above about 30%; inactive means the rest.

What do the screens show for `CCOc1ccc(-n2nc3cc(C)c(N)cc3n2)cc1`?
CCHF vOTU inh: inactive; GDH-TPI counter: inactive; Mtb FBA inh: 164; RecA intein inh: inactive

Results for NC(=O)CSc1nc2sc(-c3ccccc3)cc2c(=O)n1N ?
CCHF vOTU inh: inactive; GDH-TPI counter: 35; Mtb FBA inh: inactive; RecA intein inh: inactive

Results for O=C(CSc1nnc(NC(=O)c2ccco2)s1)NC1CCCC1 ?
CCHF vOTU inh: inactive; GDH-TPI counter: 40.2; Mtb FBA inh: inactive; RecA intein inh: inactive

What do the screens show for `O=C(O)c1ccccc1NS(=O)(=O)c1ccc(NN=Cc2ccc(F)cc2)c([N+](=O)[O-])c1`?
GDH-TPI counter: inactive; Mtb FBA inh: inactive

How did COC1=C/C(=C/c2c(N)n3nc(CC(=O)N4CCCCC4)sc3nc2=O)C=CC1=O do in these assays?
GDH-TPI counter: 33.9; Mtb FBA inh: inactive; RecA intein inh: inactive

How did C[C@@H]1CN([C@H](C)CO)C(=O)CCCn2cc(nn2)CO[C@H]1CN(C)C(=O)Nc1ccccc1C(F)(F)F do in these assays?
CCHF vOTU inh: inactive; GDH-TPI counter: inactive; Mtb FBA inh: inactive

What do the screens show for `CN(C)c1ccc(/C=N/NC(=O)c2cnc3ccccc3c2)cc1`?
CCHF vOTU inh: inactive; GDH-TPI counter: 32.4; Mtb FBA inh: inactive; RecA intein inh: inactive

Results for CC1CNC(=S)N(c2ccccc2)C1=O (centres undefined) ?
CCHF vOTU inh: inactive; GDH-TPI counter: inactive; Mtb FBA inh: inactive

How did COc1ccccc1-c1c(C)oc2c(CN3CCCCC3C)c(O)ccc2c1=O (centres undefined) do in these assays?
CCHF vOTU inh: inactive; GDH-TPI counter: inactive; Mtb FBA inh: 145.0; RecA intein inh: inactive

Results for S=C(Nc1cccc2ccccc12)N1CCN(c2ncccn2)CC1 ?
CCHF vOTU inh: inactive; GDH-TPI counter: inactive; Mtb FBA inh: inactive; RecA intein inh: inactive

Results for CCCc1cc(=O)n2[nH]c(-c3ccco3)nc2n1 ?
CCHF vOTU inh: inactive; GDH-TPI counter: inactive; Mtb FBA inh: inactive; RecA intein inh: inactive

How did N/C(Cc1cccc2ccccc12)=N\OC(=O)c1cccs1 do in these assays?
RecA intein inh: 33.0

What do the screens show for `COCCCn1c(N)c(C(=O)Nc2ccccc2)c2nc3ccccc3nc21`?
CCHF vOTU inh: inactive; GDH-TPI counter: inactive; Mtb FBA inh: inactive; RecA intein inh: inactive

How did Cc1cc(=O)[nH]c2c(C)c(N)ccc12 do in these assays?
CCHF vOTU inh: inactive; GDH-TPI counter: inactive; Mtb FBA inh: active; RecA intein inh: inactive

How did N#CC1=C2Sc3ccccc3N2CCCC1=O do in these assays?
CCHF vOTU inh: inactive; GDH-TPI counter: 34; Mtb FBA inh: inactive; RecA intein inh: inactive

Results for CCOCC(=O)Nc1nc2ccc(C)cc2s1 ?
CCHF vOTU inh: inactive; GDH-TPI counter: inactive; Mtb FBA inh: inactive; RecA intein inh: inactive

Results for COC(=O)C1=CN(c2ccc(Oc3ccccc3)cc2)C(N)=C(C#N)C1c1ccc(-c2ccccc2)cc1 (centres undefined) ?
CCHF vOTU inh: inactive

How did O=C(O)/C=C\C(=O)Nc1ccc(Oc2ccc(Br)cc2)cc1 do in these assays?
CCHF vOTU inh: inactive; GDH-TPI counter: inactive; Mtb FBA inh: inactive; RecA intein inh: 32

What do the screens show for `Cn1cc(-c2coc3c(C(=O)NCc4ccco4)cccc23)cn1`?
GDH-TPI counter: inactive; Mtb FBA inh: inactive

How did CC(NC(=O)c1cccc(S(=O)(=O)N2CCCCCC2)c1)c1ccccc1 (centres undefined) do in these assays?
CCHF vOTU inh: inactive; GDH-TPI counter: inactive; Mtb FBA inh: inactive

Results for COc1cc(Cl)c(CNC[C@H]2O[C@@H](n3cnc4c(N)ncnc43)[C@H](O)[C@@H]2O)c(Cl)c1O ?
CCHF vOTU inh: inactive; GDH-TPI counter: inactive; Mtb FBA inh: inactive

What do the screens show for `COCCCNC(=O)Cc1c(C)c2cc3c(cc2oc1=O)OC(C)(C)CC3`?
CCHF vOTU inh: inactive; GDH-TPI counter: inactive; Mtb FBA inh: 192; RecA intein inh: inactive

Results for O=C(Nc1ccc(F)cc1)OCCN1C(=O)CCC12CCC(c1ccc(Cl)cc1)CC2 (centres undefined) ?
CCHF vOTU inh: inactive

Results for Cc1c(C(=O)N/N=C/c2cccnc2)sc(N)c1C#N ?
CCHF vOTU inh: inactive; GDH-TPI counter: 31.0; Mtb FBA inh: inactive; RecA intein inh: inactive

How did CC(NC(=O)c1cc(S(=O)(=O)N(C)C)ccc1Cl)c1ccc(-n2ccnc2)cc1 (centres undefined) do in these assays?
CCHF vOTU inh: inactive; GDH-TPI counter: inactive; Mtb FBA inh: inactive; RecA intein inh: inactive

How did COc1ccc(C/C(O)=C(\C#N)c2nc3ccccc3s2)cc1 do in these assays?
GDH-TPI counter: 46; Mtb FBA inh: inactive; RecA intein inh: inactive

Results for COc1ccc(/C=N/NC(=O)c2nc(-c3ccccc3)n(-c3ccccc3)n2)c(O)c1 ?
CCHF vOTU inh: inactive; GDH-TPI counter: inactive; Mtb FBA inh: inactive; RecA intein inh: inactive

What do the screens show for `N#Cc1nc(-c2cccc(Cl)c2)oc1N1CCC(C(N)=O)CC1`?
CCHF vOTU inh: inactive; GDH-TPI counter: inactive; Mtb FBA inh: active; RecA intein inh: inactive

How did CN1C(C(=O)Nc2ccccn2)=C(O)c2ccccc2S1(=O)=O do in these assays?
CCHF vOTU inh: inactive; GDH-TPI counter: 33; Mtb FBA inh: inactive; RecA intein inh: inactive

How did O=C(/C=C/c1ccccc1Cl)OCC(=O)c1ccc[nH]1 do in these assays?
CCHF vOTU inh: inactive; GDH-TPI counter: inactive; Mtb FBA inh: inactive

What do the screens show for `COc1cccc2c1C(=O)c1c(O)c3c(c(O)c1C2=O)C[C@@](O)(C(=O)CO)C[C@@H]3OC1CC(N)C(O)C(C)O1` (some centres undefined)?
CCHF vOTU inh: inactive; GDH-TPI counter: inactive; Mtb FBA inh: inactive

What do the screens show for `Nc1nc2ccccc2n1/N=C/c1ccc(Br)cc1`?
CCHF vOTU inh: inactive; GDH-TPI counter: inactive; Mtb FBA inh: inactive; RecA intein inh: inactive

Results for CC(C)(C)C(=O)c1sc(Nc2ccccc2)nc1N ?
CCHF vOTU inh: inactive; GDH-TPI counter: 39.8; Mtb FBA inh: inactive; RecA intein inh: inactive

Results for O=C(Nc1ccc(C(=O)O)cc1)/C(=C\c1ccco1)NC(=O)c1ccc(Br)cc1 ?
CCHF vOTU inh: inactive; GDH-TPI counter: 40.2; Mtb FBA inh: inactive

Results for COc1ccc(-c2nc(-c3ccc4c(c3)OCO4)[nH]c2-c2ccc(OC)cc2)cc1 ?
CCHF vOTU inh: inactive; GDH-TPI counter: inactive; Mtb FBA inh: 136; RecA intein inh: inactive

What do the screens show for `C=CCC[C@H](Cc1ccc(F)cc1)C(=O)OC[C@@H](C)NC(=O)[C@H](CC=C)CC(=O)N(CCO)Cc1ccccc1`?
CCHF vOTU inh: inactive; GDH-TPI counter: inactive; Mtb FBA inh: inactive

How did Cc1cc(=O)oc2cc(O)ccc12 do in these assays?
CCHF vOTU inh: inactive; GDH-TPI counter: inactive; Mtb FBA inh: active; RecA intein inh: inactive

What do the screens show for `CCCCc1cc(=O)oc2c(C)c(OCC(=O)N3CCCC3)ccc12`?
CCHF vOTU inh: inactive; GDH-TPI counter: inactive; Mtb FBA inh: inactive; RecA intein inh: inactive

Results for COc1ccccc1[C@H]1C(c2cccc(Cl)c2)=NN(c2ccccc2)[C@@H]1CO ?
GDH-TPI counter: inactive; Mtb FBA inh: 46

How did CC1CCCC(C)N1C(=O)c1cc(-c2ccc3c(c2)OCO3)on1 (centres undefined) do in these assays?
CCHF vOTU inh: inactive; GDH-TPI counter: inactive; Mtb FBA inh: inactive; RecA intein inh: inactive

Results for N#Cc1ccc(CN2CCN(C(=O)CCNS(=O)(=O)c3ccc(F)c(Cl)c3)CC2)cc1 ?
CCHF vOTU inh: inactive; GDH-TPI counter: inactive; Mtb FBA inh: inactive

Results for Nc1nc(N)c2c(ccc3nccc32)[nH]1 ?
CCHF vOTU inh: inactive; GDH-TPI counter: inactive; Mtb FBA inh: 114; RecA intein inh: inactive

What do the screens show for `Cc1ccc(C(=O)/C=C/c2ccc(F)cc2)o1`?
CCHF vOTU inh: inactive; GDH-TPI counter: 39.1; Mtb FBA inh: inactive; RecA intein inh: inactive
